Source: PubChem BioAssay AID686970 (National Center for Advancing Translational Sciences (NCATS), 2013)
The whole screen tested about 360,000 compounds, of which about 6,000 (1.7%) were called active. About 8% were inconclusive and are not listed. The full list was thinned out, with actives kept by preference. Unmarked numbers belong to inactive results. Calls come from the whole dose curve; as a rule, active = well fitted cell-killing curve with a large enough effect; inconclusive = small, poorly fitted or top-dose-only effect, or effect the other way; inactive = flat fitted curve, though single readings scatter.

Experiment: qHTS for induction of synthetic lethality in tumor cells producing 2HG: qHTS for the HT-1080-NT fibrosarcoma cell line;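 note: NT is the 2HG producing partner of a matched IDH1 knockdown line; nearly all actives have a fitted effect of over 55% in size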;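 for activity, negative = less viability: 0% = DMSO-treated cells and -100% = media-only wells without cells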
Settings: HT-1080-NT fibrosarcoma viability, CellTiter-Glo ATP luminescence, 48 h; series mostly up to 46.1 µM; activity, negative = less viability: at the top concentration
How it was run: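 Read-out is CellTiter-Glo luminescence after 10 minutes at room temperature, following 48 hours' compound treatment of HT-1080-NT cells (750 cells/well, RPMI, 5% FBS, 37 degrees C).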
Potency is the fitted concentration of half-maximal effect.

Row | Compound | activity, negative = less viability [%] | Potency
1 | Cc1ccc(NS(=O)(=O)c2ccc(C(C)(C)C)cc2)cn1 | 1.12 | –
2 | O=c1cc(-c2ccccc2)[nH]c2cc(F)ccc12 | – | 2.59 µM (active)
3 | Cc1cc(C)n(-c2nc(C(F)(F)F)nc3ccccc23)n1 | -1.68 | –
4 | COc1ccc(-c2ccc(C(=O)NC(C)C)c3occc23)c(C)c1 | – | inactive
5 | C/C(=N\NC(=O)c1ccoc1C)c1ccccc1O | – | 3.26 µM (active)
6 | Cc1ccccc1Cn1c(C)c(C(=O)NCc2cccc(C(F)(F)F)c2)sc1=O | 4.34 | –
7 | COc1ccc(CNC(=O)C(Cc2ccccc2)n2cccc2)cc1 (stereo not drawn) | 12.5 | –
8 | Cc1ccc(Cc2c(-c3ccc(C)cc3)nc3c4ccccc4ccn23)cc1 | -2.86 | –
9 | Cc1ccc(-c2cc(=O)c3ccc(F)cc3[nH]2)cc1 | -26 | –
10 | COc1cc(CNc2ncnc3c2ncn3[C@H]2CN(Cc3cccs3)C[C@@H](CO)O2)cc(OC)c1OC | -19.8 | –
11 | Oc1cc2c(cc1O)CN(C(=S)NCCc1ccc(Cl)cc1)CCC2 | – | 31.6 µM (active)
12 | CC1(C(=O)NCc2ccc3c(c2)OCO3)CCN1C(=O)Cc1cccc2ccccc12 (stereo not drawn) | 0.53 | –
13 | COC(=O)[C@@]1(Sc2ccc(C)cc2)CC(=O)N(c2cccc(SC)c2)[C@@H]1c1ccccc1 | -37.1 | –
14 | COc1cccc(C(=O)Nc2ccc(N3CCN(C(=O)c4ccco4)CC3)cc2)c1 | – | 23.1 µM (active)
15 | CN(NS(=O)(=O)c1cccs1)c1ncc(C(F)(F)F)cc1Cl | 6.3 | –
16 | COc1ccc(S(=O)(=O)N2CCC(C(=O)NCc3ccco3)CC2)cc1C | 1.61 | –
17 | Cc1cc(C)cc(NS(=O)(=O)c2ccc(Oc3ncc(C(F)(F)F)cc3Cl)cc2)c1 | – | 23.1 µM (active)
18 | CC(=O)c1ccc(Nc2nc(C(N)c3ccccc3)cs2)cc1 (stereo not drawn) | -1.4 | –
19 | Cc1ccc(OCC(=O)Nc2ccc(N3CCN(C(=O)c4ccco4)CC3)cc2)c(C)c1 | -2.23 | –
20 | CCCNC(=O)C1(C)CCCN(Cc2c(C)nn(-c3ccccc3)c2C)C1 (stereo not drawn) | 12.6 | –
21 | O=C(NN=Cc1ccccc1)c1ccccc1 | 25.1 | –
22 | Oc1ccc(-c2onc3ccc(Cl)cc23)cc1 | -7.15 | –
23 | COc1ccc(NC(=O)C2Cc3c(-c4cccc(NC(C)=O)c4)ccnc3O2)cc1OC (stereo not drawn) | -32.4 | –
24 | CN1CCN(CCCNC(=O)c2ccc(/C=C3\Oc4ccccc4N(Cc4ccc(Cl)cc4)C3=O)cc2)CC1 | -9.12 | –
25 | CC1(C)OC(=O)C2=C(C[C@@H](C3CC3)O[C@H]2c2ccc(Cl)cc2)O1 | 14.9 | –

Row | Compound | activity, negative = less viability [%] | Potency
26 | CCOC(=O)c1cc(-c2sc(NC(=O)c3ccccc3)nc2C)n(-c2ccc(Br)cc2)n1 | -3.27 | –
27 | O=c1[nH]c2cccnc2n(CCNc2ncc(C(F)(F)F)cc2Cl)c1=O | -5.03 | –
28 | CC1(C(=O)O)CCCN(C(=O)/C=C/c2ccccc2)C1 (stereo not drawn) | 3.18 | –
29 | O=[N+]([O-])c1c(NCCO)cc(Sc2nc3ccccc3s2)c2nonc12 | – | 5.62 µM (active)
30 | COc1ccccc1NC(=O)C1=C(C)Nc2nc3ccccc3n2C1c1cccs1 (stereo not drawn) | – | 7.31 µM (active)
31 | CCC(=O)NCc1cc(-c2nn(C)c(=O)c3ccccc23)ccc1OC | 7.47 | –
32 | CN(Cc1ccccc1)C(=O)[C@@H]1CCCN1C(=O)[C@@H]1CCCN1C(=O)c1c(F)cccc1F | 24.6 | –
33 | Cc1ccc(NC(=S)N(CCCN2CCC(C)CC2)Cc2ccco2)cc1 | 0.938 | –
34 | COc1cc(OC)c(N2CC(C(=O)Nc3cc(Cl)ccc3N3CCOCC3)CC2=O)cc1Cl (stereo not drawn) | – | 5.8 µM (active)
35 | COc1ccc(C(=O)NC2CC(C)(C)NC(C)(C)C2)cc1OC | 17 | –
36 | CN1CCN(c2ccc3c(c2)OC[C@H](Cc2ccccc2)NS3(=O)=O)CC1 | 9.78 | –
37 | COc1ccc(CN2C(=O)C(CC(=O)NCCN3CCOCC3)CC(C(=O)N(C(C)C)C(C)C)=C2C)cc1 (stereo not drawn) | 1.88 | –
38 | CCc1nc2ccc(C(=O)N(C)CCN(C)C)cn2c1N(CC)CCOC | 15.1 | –
39 | COc1ccc(C(C(=O)NC2CCCCC2)N(C(=O)c2snc(C(N)=O)c2N)c2ccccc2OC)cc1 (stereo not drawn) | -16 | –
40 | Cc1ccc(-c2ccc(CN3C(C(C)C)C(=O)N(Cc4cn(CCC5OCCCO5)nn4)CCS3(=O)=O)cc2)cc1 (stereo not drawn) | -0.2 | –
41 | O=C(N/N=C/c1ccccc1O)C1CCCC1 | -15.5 | –
42 | Cc1cc2nc(-c3ccco3)c(Cc3cccc(F)c3)n2c(C)c1Br | – | 20.6 µM (active)
43 | O=c1[nH][nH]c2c1[C@H](c1ccc(Cl)cc1)O[C@H](CCc1ccccc1)C2 | -25.7 | –
44 | Cc1cccc(-c2ncc(CN3CCC(CO)(CCCc4ccccc4)CC3)cn2)c1 | -3.51 | –
45 | COc1ccc(Nc2cc(=O)oc3ccccc23)cc1 | – | 7.31 µM (active)
46 | CC(=O)Nc1cccc(Nc2ccc(C#N)cc2)c1 | 3.54 | –
47 | CCN(CC)C(=O)C1=C(C)N(Cc2ccccc2)C(=O)C(CC(=O)NC(c2ccccc2)c2ccccc2)C1 (stereo not drawn) | 0.296 | –
48 | Cc1cc(C)nc(N(C#N)CC(=O)Nc2ccccc2)n1 | -1.01 | –
49 | COC(=O)C[C@H]1C[C@@H]2c3cc(N(C)C)ccc3O[C@@H]2[C@H](CO)O1 | -0.17 | –
50 | COc1cccc(-n2cc3c(c2-c2ccccc2)c(=O)n(C)c(=O)n3C)c1 | -10.2 | –

Row | Compound | activity, negative = less viability [%] | Potency
51 | CCOC(=O)C1CCCN(C(=O)c2cccc3ccccc23)CC1 (stereo not drawn) | 8.59 | –
52 | CCOC(=O)C1(C)CCCN(C(=O)c2cccc(Cl)c2)C1 (stereo not drawn) | 8.58 | –
53 | O=C(O)CC1(CC(=O)Nc2cccc(C(F)(F)F)c2)CCCC1 | -9.72 | –
54 | O=C(Nc1ccc2c(c1)[C@@H]1C[C@@H](CC(=O)N3CCCCC3)O[C@@H](CO)[C@@H]1O2)NC1CCCCC1 | -11 | –
55 | C=CCn1c(CC(=O)Nc2cccc(OC)c2)nnc1SCC(=O)NC1CCCCC1 | -3.92 | –
56 | CCOC(=O)C(C)n1cnc2c(nnn2-c2cccc(OC)c2)c1=O (stereo not drawn) | 11.1 | –
57 | CC(Sc1ccc(S(=O)(=O)N2CCN(C)CC2)cn1)C(=O)NC1CCCC(C)C1C (stereo not drawn) | 0.927 | –
58 | CC1(C)CC(N2CCN(C(c3ccccc3)c3ccccc3)CC2)=CC(=[N+]2CCCCC2)C1 | – | 2.06 µM (active)
59 | COc1cc(NC(=O)C2=C(C)OCCS2)c(Cl)cc1C(=O)NCCCN1CCCC(C)C1 (stereo not drawn) | -6.88 | –
60 | Cc1ccc(S(=O)(=O)N2C[C@]3(O)C[C@@H]4C(=O)N(c5ccccc5)C(=O)[C@@H]4C[C@]3(OC(=O)NC3CC3)C2)cc1 | 9.44 | –
61 | Cc1cc(N)n2nc(-c3ccc(C(C)(C)C)cc3)cc2n1 | – | 16.4 µM (active)
62 | CCc1nc2ccc(C(=O)Nc3cccc(OC)c3)cn2c1N(CCC(C)C)CCN(C)C | – | 18.4 µM (active)
63 | COc1ccc2c(c1)CCCO[C@]21O[C@H](CCO)C[C@H](O)[C@H]1O | 11.6 | –
64 | Cc1nc(C(F)(F)F)ccc1C(=O)N1CCC1(C)C(=O)NS(=O)(=O)c1ccccc1Cl (stereo not drawn) | 23.3 | –
65 | Cc1ccc(Cn2c(C)c(C(=O)NCc3ccccc3C(F)(F)F)sc2=O)cc1 | 2.27 | –
66 | CC1(C(=O)Nc2cccc3c2CCCC3)CCN1C(=O)C1(c2ccccc2)CC1 (stereo not drawn) | -21.9 | –
67 | COc1cccc(-n2c(SCC(=O)NC3CCS(=O)(=O)C3)nc3ccccc3c2=O)c1 (stereo not drawn) | 3.51 | –
68 | NS(=O)(=O)c1ccc(NC(=O)CSc2nnc3c(n2)[nH]c2ccccc23)cc1 | -10.4 | –
69 | Cc1ccc(C(=O)OCC(=O)NC2CCCCCCC2)cc1C | 17.5 | –
70 | CCc1nnc(NC(=O)c2ccc(S(=O)(=O)NC3CCCCC3)cc2)s1 | – | 6.31 µM (active)
71 | COc1cc(C(C)=O)ccc1OC(C)C(=O)Nc1ccc(S(=O)(=O)N2CCCC2)cc1 (stereo not drawn) | 4.84 | –
72 | Cc1cccc(N(CC(=O)N2CCCC2)S(C)(=O)=O)c1C | 9.09 | –
73 | CCC(CC)C(C(=O)NC1CCCC1)N1CCN(c2cc(C)nc3ccccc23)CC1 (stereo not drawn) | -28.7 | –
74 | Nc1nc(NCC2CCCO2)nc(Nc2ccccc2F)c1[N+](=O)[O-] (stereo not drawn) | -0.899 | –
75 | COC(=O)c1ccc(C2CC(=O)Nc3cc(OC)c(OC)cc32)cc1 (stereo not drawn) | 1.74 | –

Row | Compound | activity, negative = less viability [%] | Potency
76 | CN(C)CCOc1ccc(Cl)cc1C(C)(C)C | -6.35 | –
77 | Cc1cccc(C(=O)Nc2ccc(C(=O)N/N=C/c3cccc(C)n3)cc2)c1 | -8.14 | –
78 | CCCOc1ccccc1C1CC(=O)Nc2cc3c(cc21)OCO3 (stereo not drawn) | – | 8.2 µM (active)
79 | CCc1nc2c(=O)[nH]cnc2o1 | 10 | –
80 | COc1ccc(C)cc1-n1nnnc1SCc1nc2ccccc2c(=O)[nH]1 | – | 14.6 µM (active)
81 | CC(C)CN1C(=O)CN(S(C)(=O)=O)CC1(C)C(=O)NCc1ccccc1 (stereo not drawn) | 25.9 | –
82 | COc1ccc(NS(=O)(=O)c2ccc(N3CCOCC3)c(NC(=O)/C=C/C(=O)O)c2)cc1 | 10.2 | –
83 | CCNC(=O)C1(C)CCCN(C(=O)c2ccc3ccccc3n2)C1 (stereo not drawn) | 18.6 | –
84 | CCCC(=O)Nc1nc2ccc(NC(=O)c3cccnc3)cc2s1 | – | 6.31 µM (active)
85 | COC(=O)c1cc(NC(=O)Cc2ccccc2[N+](=O)[O-])ccc1Cl | 6.16 | –
86 | N=c1n(Cc2ccc(Cl)cc2)c2ccccc2n1CC(O)c1ccco1 (stereo not drawn) | – | 23.1 µM (active)
87 | COc1ccc(-c2nn(-c3ccccc3)cc2C(=O)Nc2nccs2)cc1OC | -2.1 | –
88 | O=C(CCC(=O)OCc1ccc(Cl)cc1)Nc1ccccc1 | 8.34 | –
89 | CCOC1=C2CN(S(=O)(=O)c3ccc(C)cc3)[C@H](c3cccs3)C[C@H]2[C@H]2C(=O)N(c3ccccc3)C(=O)[C@H]2C1 | 14.8 | –
90 | O=C(NCc1ccccc1)c1ccc(S(=O)(=O)Nc2cccc(C(F)(F)F)c2)cc1 | -25.6 | –
91 | NC(c1csc(NC(=O)Nc2cccc(C(F)(F)F)c2)n1)C1CCCCC1 (stereo not drawn) | – | 8.2 µM (active)
92 | Cc1onc(-c2ccccc2)c1-c1nnc(COC(=O)c2ccc(N(C)C)cc2)o1 | -9.65 | –
93 | CCC(c1nnnn1-c1ccc2c(c1)OCCO2)N1CCN(c2ccc(C(F)(F)F)cn2)CC1 (stereo not drawn) | -27.4 | –
94 | C[C@H](CO)N1C[C@H](C)[C@@H](CN(C)C(=O)C2CCCCC2)OCc2cnnn2CCCC1=O | 2.08 | –
95 | OC[C@@H]1CN(C2CCCC2)C[C@H](n2cnc3c(NC4CCC4)ncnc32)O1 | 6.22 | –
96 | O=C(OC12CC3CC(CC(C3)C1)C2)c1ccc(NCc2cc(O)ccc2O)cc1 | – | 14.6 µM (active)
97 | Nc1nc2c(ncn2[C@@H]2O[C@H](CNCc3ccc(OCCCN4CCOCC4)cc3)[C@@H](O)[C@H]2O)c(=O)[nH]1 | 23.9 | –
98 | Cc1[nH]c(=O)c(C(=O)/C=C/c2ccccc2)c2c1CCCC2 | – | 7.08 µM (active)
